According to the supplement of paper PMC6555819:

tested on: RXRa homodimer (NR concentration 180 nM); experiment: PBM binding z-score (relative to random genomic background probes); higher = stronger binding; sequences stand for … in GC…GCGATTGACAGCGTAGAATGAAGG
Outline: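 Antibodies against each partner of ligand-free nuclear receptor dimers (one per run) detected binding on custom Agilent 4×180K protein-binding microarrays after 1 h incubation. The double-stranded probes had 34-nt variable regions carrying direct-repeat seeds, single-nucleotide variants, half-site ablations and random human genomic background sequences. Binding z-scores, from regression-normalized fluorescence, use the random background probes as reference.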

| Sequence | PBM binding z-score |
| --- | --- |
| CCGACAGGGGCAAAGGTTACCATACTCAGTACGA | 5.03 |
| CGTCAAAGTTCAAGATAACGTAACAGAAAGCAGC | 4.34 |
| CTCGAAAGGTCGGTTGAGGTGAGTGTACGGATAA | 2.49 |
| GCAGACAGGTGAAACGCAGGTAACGCAGGGTGGC | 0.641 |
| AGAATGAGGTTACCAAAGATCACGGAAACGCTTG | 2.95 |
| CGAACTAGGTCCTCCAGGACAGTGAATACATTGA | 0.00298 |
| TCTTGTAGATCAAGCAGCTTAAGAAAGCCTGAGT | -0.293 |
| TCTAGCAGGGCAGAGGGTCACTCAAGAGGTACGG | 2.68 |
| GCTTGTAGATCAAGGTTGAGAAAGACTAAGCTAA | -0.32 |
| AGTCAAAGTTCCGGACGAGGTAACGTAAAGCACG | 0.201 |
| CCTTACGGGTCACTCCAGGGTATAGCATCGGAGT | 4.2 |
| ACTACTAGTTGAGACGAGGGCAACCGATAGGTTG | 0.506 |
| GCTGCTAGGTCAGGGTGGTCAGCTAACGGGTACG | 1.41 |
| GCTGTTAGTTGAAAGGGCAACCGAATGATTCTCG | 1.23 |
| TGAATGAGGTTAAACATCAGGGAACGTGGCGTCG | 3.15 |
| TCGAGTAGGTTAGTGGCATTCAGAATGGCGTCGA | -0.235 |
| CCAACTGGGGCAAGGTTACCATAACGCACAGCCA | 1.13 |
| TAGCCTAGGTCATGCGGGCCAGGATAGTGTCGGC | 2.94 |
| GCTGCTAGGTCTACTGATGGTCAGCTAAAGCTCG | -0.738 |
| ACAGACAGGAGAGTGAAGGTAACTCAGCTGGACG | 0.0394 |
| GATACAGGGTCATGGCCAGAGTACGCGTATTGAT | 6.72 |
| GCTAGTTGGTCAGCAAAAGGTCACACACCGGTCG | 6.14 |
